Compound activity (PubChem)
The list is not random: actives were taken first. Their share in the collection is about 1.9%.
KLF5 inh = kruppel-like factor 5 inhibition | DLD-1 KLF5 promoter-luciferase reporter, luminescence | inhibition, % at 5 µM | 0.23% of 290,000 active | AID 1700;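 active = inhibition above a per-plate limit of that plate's mean compound inhibition plus 3 SD, cut at about 60% in these data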;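 also: 0% = DMSO wells and 100% = LY294002 at 200 µM; higher means less KLF5 promoter-driven luciferase light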
IEC-6 tox = kills IEC-6 intestinal cells in KLF5 counter-screen; 0.78% of 290,000 active; IEC-6 cytotoxicity, luminescence viability; AID 1825; inhibition, % at 5 µM; in the data active = inhibition above about 22%;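 also: 0% = plate median of test compound wells and 100% = cytotoxic reference compound wells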
Ba/F3 V617F tox = loss of viability in JAK2V617F-driven Ba/F3 cells; inhibition, % at 5.6 µM; Ba/F3 EpoR-JAK2V617F viability, ATP luminescence; 1.1% of 220,000 active;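 active = inhibition above the campaign mean plus 3 SD over all tested compounds, cut at about 24% in these data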;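 also: cytokine-independent growth of Ba/F3 cells driven by EpoR plus mutant JAK2; 0% = DMSO-treated cells and 100% = JAK inhibitor I control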
BaF3 tox = counter-screen for JAK2V617F inhibitors: parental Ba/F3 viability inhibitors; CellTiter-Glo ATP luminescence; inhibition, % at 5.6 µM; 1.1% of 220,000 active;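 active = inhibition above a per-campaign cutoff, the mean inhibition of all tested compounds plus 3 SD, cut at about 27% in these data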;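 also: 0% = DMSO wells and 100% = JAK Inhibitor I control wells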
APP transl inh = APP translation inhibition; SH-SY5Y APP 5'UTR-luciferase reporter, luminescence; inhibition, % at 2 µM; 0.82% of 190,000 active; AID 1285;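 active = inhibition above a set limit, derived from the sample mean plus 3 SD, cut at about 45% in these data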
Starred values were filed as active, the others as inactive; x = no result given.

SMILES | KLF5 inh | IEC-6 tox | Ba/F3 V617F tox | BaF3 tox | APP transl inh
CCCc1nnc(NC(=O)c2nc(S(=O)(=O)Cc3ccc(C)cc3)ncc2Cl)s1 | -7 | 8 | x | x | x
CCN(C(=O)COC(=O)c1cccc(-n2cnnn2)c1)C1CCCCC1 | -13 | -1 | -2 | 3 | -5
CN(C(=S)NCCN1CCOCC1)C(c1ccccc1)c1ccccc1 | -43 | -5 | 16 | 44* | -8
O=C1CSC(c2ccc(Cl)cc2)N1C1CCCCC1 (stereo unspecified) | -9 | 3 | 2 | 40* | -6
Cn1c(=O)n(C)c2cc(NS(=O)(=O)c3ccc4c(c3)CCCC4)ccc21 | -33 | 19 | 25* | 28* | 2
CC(=O)c1c(C)[nH]c(C(=O)COc2cc(C)ccc2C(C)C)c1C | -11 | 17 | 45* | 40* | 4
CCc1ccc2nc(SCC(=O)N3CC(=O)Nc4ccccc43)c(C#N)cc2c1 | -38 | -5 | 4 | 6 | 94*
COc1cc(C(=O)O)ccc1OCc1ccncc1 | -9 | -4 | x | x | x
Cc1ccc(CN2C(=O)/C(=C\c3ccc(C(=O)NCc4cccnc4)cc3)Oc3ccccc32)cc1 | -14 | 0 | -4 | -2 | 72*
CCOc1ccc(NS(=O)(=O)c2ccc(-c3cnc(C4CC4)o3)cc2)cc1 | -9 | 18 | x | x | x
COC(=O)C1=C(N)Oc2cc(C)n(CC3CCCO3)c(=O)c2C1c1ccccc1OC (stereo unspecified) | -15 | 4 | 0 | 4 | 0
COc1cccc(OCCNC(=O)Nc2cc(F)c(F)cc2Cl)c1 | -14 | -2 | 1 | 6 | -9
COc1ccc(/C=N\NC(=O)c2ccccc2Br)cc1COc1ccccc1 | -33 | 8 | x | x | x
COc1ccc(-c2noc(CCCC(=O)O)n2)cc1 | 32 | 1 | -3 | 3 | 56*
O=C(COC(=O)c1ccc(F)cc1F)NC1CC1 | -14 | 0 | -3 | 2 | 4
O=C(O)CC1S/C(=N/N=C/c2ccc([N+](=O)[O-])cc2)N(c2ccc(O)cc2)C1=O (stereo unspecified) | -8 | -3 | 0 | 80* | -4
Oc1ccccc1/C=N/Nc1ccnc(SCc2ccccc2)n1 | -18 | 8 | 2 | 8 | 56*
CC1(C)OC(=O)C(=NNc2ccc(O)cc2)C(=O)O1 | -37 | 0 | 36* | 53* | 9
Clc1ccc(CN2C3=NCCN3c3ccccc32)cc1 | -7 | -2 | 0 | 62* | 10
O=C(C[n+]1cc(-c2ccccc2)n2c1CCCCC2)c1ccc(Cl)cc1 | -3 | 1 | 53* | 56* | 2
O=C(Oc1ccc2c(c1)OCO2)c1cc2c(s1)CCC2 | -14 | -4 | 2 | 3 | 56*
O=C(CSc1ncnc2nc[nH]c12)Nc1nnc(SCc2ccc(Cl)c(Cl)c2)s1 | 7 | 5 | 5 | 28* | -21
Cc1cc(C)c(NC(=O)COc2ccccc2C(=O)Nc2ccc3c(c2)oc2ccccc23)c(C)c1 | -16 | 3 | 0 | 4 | 4
COc1ccc2cc3[n+](cc2c1OC)CCc1cc2c(cc1-3)OCO2 | 3 | -10 | 72* | 63* | 17
Cc1ccc(C(=O)/C=C\C(=O)c2ccc(C)cc2)cc1 | -8 | -3 | -2 | 3 | 88*
SMILES | KLF5 inh | IEC-6 tox | Ba/F3 V617F tox | BaF3 tox | APP transl inh
O=C(CSc1nc2ccccc2c(=O)[nH]1)Nc1ccccc1O | -41 | -1 | x | x | x
O=C(CSc1ccc(F)cc1)N1CCOCC1 | -21 | 2 | x | x | x
CCCNC(=O)NS(=O)(=O)c1ccc(Cl)cc1 | -13 | 0 | -3 | 5 | -14
CC1(C)C2C/C(=N\O)C(C)(/[N+]([O-])=C/c3cccc([N+](=O)[O-])c3)CC21 (stereo unspecified) | -1 | -3 | 1 | -11 | -10
C[n+]1c2n(c3ccccc31)N=C(c1ccc(-c3ccccc3)cc1)CS2 | 18 | 16 | 99* | 71* | 0
O=C(CCC(=O)N(CC(=O)NC1CCCC1)c1ccc(F)cc1)Nc1nccs1 | -1 | -5 | x | x | x
Cc1ccc(/C=N/NC(=O)c2cccc([N+](=O)[O-])c2)o1 | 6 | 1 | 3 | 6 | 62*
NS(=O)(=O)c1ccc(CNC(=O)Cc2c(F)cccc2Cl)cc1 | -30 | -5 | 2 | 60* | 7
C=C(C)COc1ccc(-c2n[nH]c(C)c2-c2ccc(Br)cc2)c(O)c1 | 6 | 0 | -2 | 2 | 67*
Cc1nnc2sc(SCC(=O)Nc3cccc(Cl)c3)nn2c1=O | 12 | 4 | 3 | 8 | -1
Cc1ccc2ccc3cccnc3c2n1 | -21 | 72* | x | x | x
N#Cc1c2ccccc2nc2ccccc12 | -14 | 2 | 1 | -1 | x
Cc1nc2ccccc2c(=O)n1/N=C/c1cccs1 | -77 | 0 | 0 | -3 | 53*
C[n+]1ccccc1COc1ccc(C(C)(C)C)cc1 | 0 | 0 | 73* | 68* | 1
CC(C)(C)NC(=O)C(c1ccco1)N(Cc1ccc2c(c1)OCO2)C(=O)c1snc(C(N)=O)c1N (stereo unspecified) | -5 | -8 | x | x | x
COC(=O)c1cc(-c2c(-c3cc(OC)c(OC)c(OC)c3)noc2C)cc([N+](=O)[O-])c1 | -24 | 0 | x | x | x
N#Cc1c(N2CCSCC2)nsc1-c1ccccc1Cl | -37 | -6 | x | x | x
Nc1c(C(=O)c2ccccc2)sc2snc(SCC(=O)c3ccccc3)c12 | -30 | 4 | -4 | 95* | -38
COc1cc(NS(=O)(=O)c2ccc(NC(=S)NC(=O)CC(C)C)cc2)nc(OC)n1 | -17 | 0 | -2 | -1 | 54*
CCN(CC)c1ccc(/C=N/NC(=O)CCC(=O)NCc2ccccc2)c(O)c1 | 26 | 2 | -1 | 6 | 52*
O=C(/C=C/c1ccc(F)cc1)Nc1ccc2[nH]c(=O)[nH]c2c1 | -5 | -4 | -4 | 0 | x
COC(=O)Nc1ccc(S(=O)(=O)N2CCCc3ccccc32)cc1 | 51 | 74* | 85* | 79* | 90*
CCCC(=O)NC(Nc1c(C)n(C)n(-c2ccccc2)c1=O)C(Cl)(Cl)Cl (stereo unspecified) | 12 | -5 | -1 | 1 | -8
COC(=O)/C(=C/c1ccco1)NC(=O)c1ccco1 | 4 | -6 | -4 | 2 | -4
Cc1ccc(NC(=O)NCCCN2CCCC2=O)cc1C | -33 | -7 | x | x | x
SMILES | KLF5 inh | IEC-6 tox | Ba/F3 V617F tox | BaF3 tox | APP transl inh
Cc1cc(C(=O)CSc2nc3ccccc3[nH]2)c(C)n1CC1CCCO1 (stereo unspecified) | -66 | 4 | 17 | 40* | -189
CCOP(=O)(OCC)C(NC(=O)NS(=O)(=O)c1ccc(C)cc1)c1ccccc1 (stereo unspecified) | -19 | -4 | x | x | x
Cc1ccc(C)c(/C=C(\C(=O)O)c2ccc(S(=O)(=O)N3CCCCC3)s2)c1 | -21 | -9 | 0 | 6 | 8
Cc1noc(C)c1CSc1nc2[nH]ncc2c(=O)n1-c1ccccc1 | 74* | 82* | 70* | 73* | 94*
CN1CCC(=O)N([C@H](COc2ccccc2)Cc2ccccc2)CC1 | -19 | -1 | x | x | x
CC1CCCC(NCC(O)COC(c2ccc(F)cc2)c2ccc(F)cc2)C1C (stereo unspecified) | -14 | 5 | 13 | 47* | -17
Cc1ccc(-c2cc(C(F)F)n3ncc(C(=O)N4CCc5ccccc54)c3n2)cc1 | -19 | 5 | 3 | 1 | 87*
Cc1cc(C)cc(NC(=S)N2CCC(NC(=O)c3ccccc3C)CC2)c1 | -4 | 2 | -2 | 6 | -6
